Results from PubChem BioAssay (NCATS).
“And” between values parts separate entries of the source, which are not always exact repeats. Equal values may be shown once. Results filed as inconclusive are left out. More than one record can exist for a structure, and the calls need not agree. The source made the active and inactive calls. Unless noted, calls come from the whole dose curve; as a rule, active = well fitted curve in the direction sought with a large enough effect; inconclusive = small, poorly fitted or top-dose-only effect, or another doubt; inactive = no such curve, though single readings can be large; an effect the other way counts as inactive or inconclusive.

Experiments:
[1] = Cell Viability - N2a (AID 540); conditions: N2a mouse neuroblastoma cell viability; at 92.2 µM (top of the series);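 note: cells exposed to compound for 40 h at 37 °C; plate controls were DMSO alone for no effect and tamoxifen control for full effect; nearly all actives have a fitted effect of over 45% in size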
Outline: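 Cytotoxicity was scored as loss of cellular ATP in N2a cells, a mouse neuroblastoma line. Compounds are applied in a qHTS concentration series for 40 hr at 37 °C.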

[2] = Cell Viability - LYMP1-002 - Assay at 16 hr (AID 948);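 note: 0% = DMSO alone and full effect = 92 µM tetraoctylammonium bromide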
Outline: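 Seed 2500 LYMP1-002 cells per well in complete medium and hold 5 hr at 37 C. Add compound across a concentration series and incubate 16 hr at 37 C. Add CellTiter-Glo, wait 30 min at room temperature, read luminescence.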

[3] = Cell Viability - LYMP2-003 (AID 965);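 note: cells exposed to compounds for 24 h before reading; nearly all actives have a fitted effect of over 50% in size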; note: potency is the fitted concentration of half-maximal effect;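 for activity change, negative = cytotoxicity: 0% = DMSO only and full effect = 92 µM tetraoctylammonium bromide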
Outline: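 Seed 2500 lymphoblastoid cells/well; incubate 5 hr, 37 C; add compounds; incubate 24 hr, 37 C; add CellTiter-Glo, 30 min RT; read luminescence. AC50 from Hill fit.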

[4] = Cell Viability - LYMP2-006 (AID 978); note: nearly all actives have a fitted effect of over 60% in size; note: potency is the fitted concentration of half-maximal effect; for activity change, negative = cytotoxicity: % is set by controls: 0 for no effect and ±100 for the full control effect
Outline: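 Cells are seeded at 2500 per well and rested 5 hr at 37 C. Compounds are added across a concentration series for 24 hr at 37 C, after which ATP is quantified by luciferase luminescence.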

[5] = Cell Viability - LYMP2-007 (AID 979);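 note: cells exposed to compound for 24 h before reading; nearly all actives have a fitted effect of over 60% in size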; note: potency is the fitted concentration of half-maximal effect;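 for activity change, negative = cytotoxicity: 0% = DMSO only and the negative end = 92 µM tetraoctylammonium bromide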
Outline: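 Cells are seeded at 2500 per well and rested 5 hr. Compounds are then added over a concentration series for 24 hr at 37 C. CellTiter-Glo is added for 30 min at room temperature before luminescence reading.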

[6] = molecular target: Thyroid hormone receptor beta (Homo sapiens) (UniProt P10828); assay: qHTS assay for small molecule agonists of thyroid hormone receptor beta signaling (AID 588545; calls by dose curve;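 note: 0% = DMSO only and 100% = 10 nM T3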)
Thyroid hormone receptor beta (Homo sapiens), sequence (P10828 whole entry, looked up): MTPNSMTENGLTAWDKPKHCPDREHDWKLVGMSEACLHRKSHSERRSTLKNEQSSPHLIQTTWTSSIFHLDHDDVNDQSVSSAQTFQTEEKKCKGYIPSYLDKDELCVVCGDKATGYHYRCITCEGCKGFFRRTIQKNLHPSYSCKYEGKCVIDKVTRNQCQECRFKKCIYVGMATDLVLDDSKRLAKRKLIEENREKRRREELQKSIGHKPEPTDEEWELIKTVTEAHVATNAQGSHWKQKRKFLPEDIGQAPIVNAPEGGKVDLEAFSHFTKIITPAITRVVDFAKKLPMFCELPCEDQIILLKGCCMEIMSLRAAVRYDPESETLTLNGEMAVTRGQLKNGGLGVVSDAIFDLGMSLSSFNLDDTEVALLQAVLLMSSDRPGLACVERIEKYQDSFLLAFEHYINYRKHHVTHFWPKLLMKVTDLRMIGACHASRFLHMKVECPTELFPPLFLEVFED
Outline: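 TR-UAS-bla GripTite HEK 293 cells (2500/well, medium with 2% charcoal/dextran FBS) were treated in agonist mode for 18 h at 37 C, titrated. Beta-lactamase was read by CCF4 ratio after 2 h; normalized to 10 nM T3 (100%) and DMSO, Hill-fitted for EC50 and efficacy.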

[7] = molecular target: Voltage-gated inwardly rectifying potassium channel KCNH2 (Homo sapiens) (UniProt Q12809); assay: qHTS Assay for Small Molecule Inhibitors of the Human hERG Channel Activity (AID 588834);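 note: top concentration of the series differs between compounds; % is set by controls: 0 for no effect and ±100 for the full control effect; lower thallium flux fluorescence means stronger hERG block; nearly all actives have a fitted effect of over 50% in size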
Voltage-gated inwardly rectifying potassium channel KCNH2 (Homo sapiens), sequence (Q12809 whole entry, looked up): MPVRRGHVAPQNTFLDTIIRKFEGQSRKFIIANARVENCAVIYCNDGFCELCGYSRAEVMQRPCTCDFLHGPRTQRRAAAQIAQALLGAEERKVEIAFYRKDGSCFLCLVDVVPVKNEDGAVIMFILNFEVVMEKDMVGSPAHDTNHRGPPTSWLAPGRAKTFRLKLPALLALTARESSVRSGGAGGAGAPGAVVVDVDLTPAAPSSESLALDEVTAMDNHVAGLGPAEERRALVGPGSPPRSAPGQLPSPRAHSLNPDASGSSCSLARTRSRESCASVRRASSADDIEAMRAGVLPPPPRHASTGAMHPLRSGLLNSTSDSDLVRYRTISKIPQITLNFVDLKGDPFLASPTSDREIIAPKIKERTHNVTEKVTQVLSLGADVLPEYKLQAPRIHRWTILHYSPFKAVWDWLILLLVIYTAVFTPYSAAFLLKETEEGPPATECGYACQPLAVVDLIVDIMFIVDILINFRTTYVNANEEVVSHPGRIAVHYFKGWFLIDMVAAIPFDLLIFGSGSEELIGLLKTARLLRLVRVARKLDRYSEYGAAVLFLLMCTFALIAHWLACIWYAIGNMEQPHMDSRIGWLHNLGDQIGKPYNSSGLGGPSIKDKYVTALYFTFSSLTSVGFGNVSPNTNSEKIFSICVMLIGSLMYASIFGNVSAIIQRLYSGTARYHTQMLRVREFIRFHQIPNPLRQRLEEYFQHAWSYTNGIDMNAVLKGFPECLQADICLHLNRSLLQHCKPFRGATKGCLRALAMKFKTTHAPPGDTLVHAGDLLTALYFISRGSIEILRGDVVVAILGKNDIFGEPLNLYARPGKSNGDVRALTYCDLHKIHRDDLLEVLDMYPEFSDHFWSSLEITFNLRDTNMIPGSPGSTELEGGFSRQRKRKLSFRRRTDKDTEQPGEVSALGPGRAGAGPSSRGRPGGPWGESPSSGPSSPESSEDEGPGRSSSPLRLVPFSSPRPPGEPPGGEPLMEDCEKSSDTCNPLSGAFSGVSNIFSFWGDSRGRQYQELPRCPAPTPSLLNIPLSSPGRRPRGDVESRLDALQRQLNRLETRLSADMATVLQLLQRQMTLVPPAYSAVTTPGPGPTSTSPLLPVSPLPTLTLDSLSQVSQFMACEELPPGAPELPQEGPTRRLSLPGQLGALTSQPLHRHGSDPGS
Outline: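 Step 1: BacMam hERG transduction of U2OS, 4 hrs RT. Step 2: overnight 37 °C, plate 2000 cells/well, 4 hr. Step 3: FluxOR load, compound 10 min, stimulate, read fluorescence.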

[8] = qHTS assay for small molecule activators of the p53 signaling pathway (AID 651743; active = well fitted activation curve with a large enough effect in the signal ratio, not every such curve was filed as active; the % refers to the signal ratio; note: % of control where 0% means no effect); conditions: HCT-116 p53RE-bla, beta-lactamase FRET ratio, 16 h; activation: stronger effect = higher value
Outline: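 Following 16 hours of compound exposure at 37 C, HCT-116 cells bearing the p53RE-bla reporter were loaded with LiveBLAzer B/G FRET substrate for 2 hours at room temperature and fluorescence intensity was recorded.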

[9] = qHTS assay for small molecule activators of the nuclear factor-kappa B (NF-kB) signaling pathway (AID 651749; active = well fitted activation curve with a large enough effect in the signal ratio; the % refers to the signal ratio; note: % of control where 0% means no effect); conditions: NF-kB-bla ME-180 cells, beta-lactamase FRET ratio, 16 h; activation: stronger effect = higher value
Outline: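 In this qHTS format, compounds acting as activators increase NF-kB-driven beta-lactamase in ME-180 cells, measured as disrupted FRET after 16 hr exposure at 37C and 5% CO2.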

[10] = qHTS assay for environmental chemicals that activate the Aryl hydrocarbon Receptor (AhR) signaling pathway (AID 651777); conditions: 1A2-DRE human hepatoma cells, luciferase, 24 h; activation: stronger effect = higher value; note: nearly all actives have a fitted effect of over 15% in size; note: potency is the fitted concentration of half-maximal effect; for activation: % of control where 0% means no effect
Outline: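 Human hepatoma 1A2-DRE cells, stably carrying a dioxin response element and CYP1A2 promoter driving luciferase, were exposed to compounds for 24 hr at 37 C and 5% CO2. Luciferase signal was then read after 30 min One-Glo at room temperature.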

[11] = molecular target: Nuclear receptor ROR-gamma (Homo sapiens) (UniProt P51449); assay: qHTS assay for small molecule antagonists of the retinoid-related orphan receptor gamma (ROR-gamma) signaling pathway (AID 651802); note: nearly all actives have a fitted effect of over 60% in size; note: potency is the fitted concentration of half-maximal effect
Nuclear receptor ROR-gamma (Homo sapiens), sequence (P51449 whole entry, looked up): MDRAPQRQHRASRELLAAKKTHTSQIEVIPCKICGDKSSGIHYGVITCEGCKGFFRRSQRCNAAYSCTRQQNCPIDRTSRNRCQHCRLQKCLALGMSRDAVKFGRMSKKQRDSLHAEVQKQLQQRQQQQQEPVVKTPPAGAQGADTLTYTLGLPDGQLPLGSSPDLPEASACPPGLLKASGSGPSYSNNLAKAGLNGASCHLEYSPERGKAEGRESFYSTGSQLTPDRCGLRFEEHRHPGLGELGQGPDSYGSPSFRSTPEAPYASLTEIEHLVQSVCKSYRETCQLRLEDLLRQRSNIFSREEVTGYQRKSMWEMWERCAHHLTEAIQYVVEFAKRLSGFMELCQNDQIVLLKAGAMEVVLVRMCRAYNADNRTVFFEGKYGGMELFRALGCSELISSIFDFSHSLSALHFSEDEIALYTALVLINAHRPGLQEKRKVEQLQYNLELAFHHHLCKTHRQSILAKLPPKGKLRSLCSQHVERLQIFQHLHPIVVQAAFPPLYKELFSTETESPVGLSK
Outline: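 Steps: cells dispensed; compound or DMSO transferred by pin tool; doxycycline added to induce the ROR response element-driven luciferase; plates held 16hr at 37C; ONE-Glo added and luminescence measured.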

[12] = Cell Viability - MRC5 (AID 434; calls by dose curve;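 note: potency is the fitted concentration of half-maximal effect; cells exposed to compound for 40 hours at 37 °C; potency reflects cytotoxicity seen as loss of intracellular ATP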); conditions: MRC5 lung fibroblast viability, qHTS
Outline: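 ATP luminescence read-out (CellTiter-Glo, 20 min RT) after 40 hr, 37 °C compound exposure of 1500 MRC5 cells/well. Data normalized to DMSO (basal) and 100 uM tamoxifen (100% inhibition); AC50 from standard Hill equation.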

[13] = Cell Viability - H-4-II-E (AID 543);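 note: cells exposed to compound for 40 hours; % is set by controls: 0 for no effect and ±100 for the full control effect; nearly all actives have a fitted effect of over 35% in size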
Outline: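 Cells seeded at 1500 per well and rested 5 hr; compounds added; 40 hr incubation at 37 °C; CellTiter-Glo added, 20 min at room temperature; luminescence read. Hill-equation fits gave AC50.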

[14] = Cellular Toxicity (caspase-3) Jurkat (AID 655); conditions: Jurkat caspase-3 activation, luminescence, DMSO = 0%, tamoxifen = 100%; at 92.2 µM (top of the series);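 note: cells exposed to compound for 16 h at 37 °C before reading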
Outline: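 5000 Jurkat cells/well; compound 16 hr, 37 °C; Caspase-Glo 3/7 added, 20 min RT; luminescence read. Norm: DMSO = 0%, tamoxifen 100 uM = 100%. AC50, Hill model.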

[15] = MultiTox-Fluor Cytotoxicity Assay - LYMP1-002 - Dead Cells (AID 960);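 note: 0% = DMSO and 100% = tetraoctylammonium bromide; nearly all actives have a fitted effect of over 60% in size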
Outline: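 Cells were plated, rested 5 hr, then treated with compound dilution series for 16 hr at 37 C. After adding substrate reagent and 60 min at room temperature, dead-cell protease fluorescence gave concentration-response curves fitted by the Hill equation.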

[16] = MultiTox-Fluor Cytotoxicity Assay - LYMP1-003 - Dead Cells (AID 961); note: nearly all actives have a fitted effect of over 70% in size; note: potency is the fitted concentration of half-maximal effect
Outline: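 LYMP1-003 human lymphoblastoid cells (2500/well) exposed to compound 16 h at 37 C in complete medium; dead-cell protease read with bis-AAF-R110 fluorescence (Ex/Em 485/520) after 60 min at room temperature. Normalized to DMSO and 15 uM tetraoctylammonium bromide; AC50 from Hill fit.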

[17] = Cell Viability - LYMP2-009 (AID 968); note: nearly all actives have a fitted effect of over 55% in size; note: potency is the fitted concentration of half-maximal effect
[18] = qHTS assay for small molecule antagonists of retinoid X receptor alpha signaling (AID 588546); conditions: HEK293T RXRa-UAS-bla, beta-lactamase ratio, antagonist mode; measured here: W530 green channel, cytotoxicity proxy;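 note: cells stimulated with 9-cis-retinoic acid as agonist; % is set by controls: 0 for no effect and ±100 for the full control effect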
Outline: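 Beta-lactamase reporter inhibition, read as CCF4 fluorescence ratio (ex 405, em 460/530 nm) after 2 h at RT. HEK293T UAS-bla cells, 2500/well, were stimulated with 9-cis-RA at 500 or 100 nM final alongside test compound for 18 h at 37 C.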

[19] = molecular target: Thyroid hormone receptor beta (Homo sapiens) (UniProt P10828); assay: qHTS assay for small molecule antagonists of thyroid hormone receptor beta signaling (AID 588547; active = well fitted inhibition curve with a large enough effect in the signal ratio, with a control signal flat, not every such curve was filed as active; the % refers to the signal ratio;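 note: cells stimulated with 0.4 nM T3 agonist during compound exposure; % is set by controls: 0 for no effect and ±100 for the full control effect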); conditions: TR-UAS-bla HEK293, beta-lactamase ratio, antagonist mode, 18 h
Outline: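 TR-UAS-bla GripTite HEK293 cells in 2% charcoal/dextran FBS medium; compounds 0.59 nM to 92 uM with T3 at 0.4nM final, 18 h at 37 C. Beta-lactamase read by CCF4 fluorescence (460/530 nm); Hill fits gave IC50 and efficacy.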

[20] = qHTS assay for small molecule agonists of the antioxidant response element (ARE) signaling pathway measured by Nrf2-dependant transcriptional activity (AID 720636; active = well fitted curve in the direction sought with a large enough effect in the repeat runs; an effect the other way counts as inactive or inconclusive; note: % of control where 0% means no effect)
Outline: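 ARE-luc HepG2 cells carrying an Nrf2-responsive luciferase reporter were plated in medium with 1% dialyzed FBS, left 6 hr at 37 C to attach, then exposed to compound for 16 hr. Luciferase luminescence was read after ONE-Glo addition.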

CCOCN(C(=O)CCl)c1c(C)cccc1CC
active: Potency [3] 50.1 µM | Potency [4] 50.1 µM | Potency [5] 50.1 µM
inactive: activity change, negative = cytotoxicity [1] 4.55% | Potency [2] | outcome [6] | Potency [7] | activation [8] -6.37% and -3.12% | activation [9] -2.07% and -2.02% | activation [10] -0.995% and 0.961% | Potency [11]

C=CCc1ccc2c(c1)OCO2
inactive: Potency [12] > 92 µM | activity change, negative = cytotoxicity [1] -3.41% | Potency [13] | caspase-3 activation [14] 1.31% | Potency [2] | Potency [15] | Potency [16] | Potency [3] | Potency [17] | Potency [4] | Potency [5] | outcome [6] | activity change % (negative = inhibition) [19] -3.5% | Potency [7] | activation [8] -1.35% | activation [9] -0.401% | Potency [11] | outcome [20]
-5.37%: max response [18]

CCc1cccc(CC)c1N(COC)C(=O)CCl
inactive: activity change, negative = cytotoxicity [1] -5.69% | Potency [2] | Potency [15] | Potency [16] | outcome [6] | activity change % (negative = inhibition) [19] -17.8% and -7.56% | Potency [7] | activation [9] -1.33% and -2.4% | activation [10] -1.54% and -2.21%
18.2%: max response [18]
active: Potency [17] 50.1 µM

ClC(Cl)=C(c1ccc(Cl)cc1)c1ccc(Cl)cc1
active: Potency [11] 37.6 µM and 33.5 µM
-0.142% and -15.3%: max response [18]
inactive: Potency [12] > 92 µM | activity change, negative = cytotoxicity [1] -14.6% | Potency [13] | caspase-3 activation [14] 0.557% and 1.81% | Potency [2] | Potency [15] | Potency [16] | Potency [3] | Potency [17] | Potency [4] | Potency [5] | outcome [6] | activity change % (negative = inhibition) [19] 0.649% and 24.3% and -8.25% | activation [8] -3.15% and -5.84% and 6.09% | activation [9] 0.128% and -1.11% and 0.0255% | activation [10] 0.0823% and 0.597% and 0.112% | outcome [20]

C/C=C/c1ccc2c(c1)OCO2
inactive: Potency [12] > 92 µM | activity change, negative = cytotoxicity [1] -2.31% | Potency [13] | caspase-3 activation [14] 2.64% | Potency [2] | Potency [15] | Potency [16] | Potency [3] | Potency [17] | Potency [4] | Potency [5] | outcome [6] | Potency [7] | activation [8] -2.48% | activation [9] -1.42% | Potency [11] | outcome [20]
-8.06%: max response [18]

ClC1=C(Cl)C2(Cl)C3C4C=CC(C4)C3C1(Cl)C2(Cl)Cl (stereo unspecified)
active: Potency [16] 39.8 µM | Potency [3] 31.6 µM | Potency [4] 39.8 µM | Potency [11] 23.7 µM
-0.359%: max response [18]
inactive: Potency [12] > 92 µM | caspase-3 activation [14] 6.54% | Potency [17] | Potency [5] | outcome [6] | activity change % (negative = inhibition) [19] -26.2% | activation [8] 0.0105% | activation [10] 0.192% | outcome [20]

CNC(=O)O/N=C/C(C)(C)SC
inactive: Potency [12] > 92 µM | activity change, negative = cytotoxicity [1] -2.66% | Potency [13] | caspase-3 activation [14] -0.602% | Potency [2] | Potency [15] | Potency [16] | Potency [3] | Potency [4] | Potency [5] | outcome [6] | activity change % (negative = inhibition) [19] -3.92% and 16.1% and 0.362% | Potency [7] | activation [8] -1.27% and -5.37% and -5.16% | activation [9] -0.362% and -4.25% and 1.36% | activation [10] -0.995% and 0.0962% | Potency [11] | outcome [20]
-9.38% and -5.02% and 4.99%: max response [18]
active: Potency [10] 39.8 µM

O=C(O)COc1ccc(Cl)cc1Cl
inactive: Potency [12] > 92 µM | activity change, negative = cytotoxicity [1] 9.64% and 3.72% | Potency [13] | caspase-3 activation [14] -0.262% and -0.585% | Potency [2] | Potency [15] | Potency [16] | Potency [3] | Potency [17] | Potency [4] | Potency [5] | Potency [7] | activation [8] -2.21% [middle of 4 runs] | outcome [20]
